This note sets out measurements from PubChem BioAssay (Tox21).

Assay [1] is described as follows: qHTS assay for small molecule agonists of the p53 signaling pathway (AID 651631; calls by dose curve; note: nearly all actives have a fitted effect of over 15% in size). The essentials: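 HCT-116 cells carrying a stable p53 response element–beta-lactamase reporter were plated, rested 5 h at 37 °C, then exposed to compound in DMSO for 16 h at 37 °C; reporter activity was read as FRET substrate fluorescence after 2 h at room temperature.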
For orientation: In qHTS, concentration-response curves come from the screen itself.

A short description of assay [2]: qHTS assay for small molecules that induce genotoxicity in human embryonic kidney cells expressing luciferase-tagged ATAD5 (AID 651632). Note: nearly all actives have a fitted effect of over 15% in size. The essentials: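 ATAD5-luc HEK293T, 2,000 cells/well; cpd or DMSO pin-transferred; 16 hr, 37C/5% CO2; Amplite 30 min RT; luminescence.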
A short description of assay [3]: qHTS assay for small molecule agonists of the p53 signaling pathway - cell viability (AID 651633; calls by dose curve; note: series mostly up to about 83 µM; nearly all actives have a fitted effect of over 30% in size). A digest of the protocol:
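p53RE-bla cells were treated with compound for 16 hours at 37 C. Cytotoxicity was then measured as CellTiter-Glo luminescence after 30 min at room temperature.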

The nature of assay [4]: qHTS assay for small molecule disruptors of the mitochondrial membrane potential - cell viability (AID 720634; calls by dose curve;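 note: human HepG2 liver cancer cells; series mostly up to about 83 µM; nearly all actives have a fitted effect of over 20% in size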). The essentials: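 Cells: HepG2, 2,000/well, attached overnight. Compound 1 hr, 37 C/5% CO2. +m-MPI dye, +CellTiter-Glo 30 min RT. Readout: luminescence (ATP).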
Assay [5] can be described thus: qHTS assay to test for compound auto fluorescence at 590 nm (red) in HepG2 cells (AID 720674). The essentials:
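HepG2 cells, 2,000 per well in MEM with 10% FBS, attached overnight at 37 C, then got 23 nL compound or DMSO. After 1 hr at 37 C, 5% CO2, red fluorescence was read at 540/590 nm against Rose Bengal sodium as reference.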

Assay [6] can be described thus: qHTS assay to test for compound auto fluorescence at 535 nm (green) in HepG2 cells (AID 720675).
The nature of assay [7]: qHTS assay to test for compound auto fluorescence at 460 nm (blue) in HEK293 cells (AID 720678). The essentials: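 Blue-channel (Ex/Em 405/460 nm) intensity measured in HEK293 cultures after overnight compound exposure at 37C; signal expressed relative to triamterene. Cells plated 2,000 per well in 10% dialyzed FBS medium and allowed 4-5 hr to attach.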
The nature of assay [8]: qHTS assay to test for compound auto fluorescence at 590 nm (red) in HEK293 cells (AID 720679). A digest of the protocol: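 Red-channel autofluorescence (Ex/Em 540/590 nm; Rose Bengal sodium reference) was measured after overnight 37C, 5% CO2 exposure of attached HEK293 cells, 2,000 per well in medium with 10% dialyzed FBS.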
The nature of assay [9]: qHTS assay for small molecules that induce genotoxicity in human embryonic kidney cells expressing luciferase-tagged ATAD5 - cell viability (AID 651634; calls by dose curve; note: nearly all actives have a fitted effect of over 25% in size; note: potency is the fitted concentration of half-maximal effect). The essentials: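 Fluorescence from CellTiter-Fluor, reporting protease activity within live cells, served as the viability read-out. HEK293T cells carrying luciferase-tagged ATAD5 had been treated with compound for 15.5 hr at 37C.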

The nature of assay [10]: qHTS assay for small molecule disruptors of the mitochondrial membrane potential (AID 720635). A digest of the protocol: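 HepG2 cells exposed to compound 1 hr at 37C, then Mito-MPS dye 30 min. Ratio read of aggregate (540/590 nm) versus monomer (490/535 nm) fluorescence.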

Unmarked numbers belong to inactive results. Records with an inconclusive call do not appear. Active and inactive are the calls of the source. Unless noted, calls come from the whole dose curve; as a rule, active = well fitted curve in the direction sought with a large enough effect in the repeat runs; inconclusive = weak or mixed curves; inactive = no such curve, though single readings can be large; an effect the other way counts as inactive or inconclusive.
% is set by controls: 0 for no effect and ±100 for the full control effect.

For `CCOc1cc([N+](=O)[O-])c(OCC)cc1N1CCOCC1`, the result in assay [1], in [3], in assay [4], in assay [5], in assay [6] and in assay [7] was inactive. In assay [8], the molecule was classed as inactive. Besides, the Potency result in [2] is “inactive”.
Consider `C=CCCCCCCCCCCCC`, for which the molecule was called inactive in assay [1], in [4], in assay [5], in [6], in assay [7] and in assay [8]. Besides, the Potency result in [2], in assay [9] and in assay [10] was “inactive” throughout.
On to `BrCCCCCBr`, for which the molecule was classed as inactive in assay [1], in assay [3], in assay [4], in assay [6], in [7] and in assay [8]. Besides, the Potency entry in assay [2] and in [9] was “inactive” throughout.
For `Brc1ccc(-c2ccccc2)cc1`, the result in [1], in [3], in assay [5], in assay [6], in assay [7] and in assay [8] was inactive. The Potency result in assay [2] and in assay [9] was “inactive” in each case.
Regarding `O=C(NCCN1CCOCC1)c1ccc(Cl)cc1`, the outcome in assay [1], in [4], in assay [6], in assay [7] and in assay [8] was inactive. Also, the Potency entry in assay [2], in [9] and in assay [10] was “inactive” in each case.
Regarding `CC(C)CC(=O)O`, the outcome in assay [1], in [4], in assay [5], in [6], in assay [7] and in assay [8] was inactive. The Potency entry in assay [2], in [9] and in assay [10] was “inactive” each time.
Consider `CO[C@@H]1[C@@H](OC(N)=O)[C@@H](O)[C@H](Oc2ccc3c(O)c(NC(=O)c4ccc(O)c(CC=C(C)C)c4)c(=O)oc3c2C)OC1(C)C`, for which the result in [1], in assay [3] and in assay [4] was inactive. The Potency result in [2] and in [9] was “inactive” in each case. Further, the fluorescence, relative to Rose Bengal in [5] is -0.195% [at 18.6 µM]. Further, in [6], the fluorescence, % of fluorescein control is -0.0594% [at 18.6 µM]. Besides, in assay [7], the fluorescence, % of triamterene was 0.0216% [at 18.6 µM]. Also, the fluorescence, % of fluorescent control in assay [8] is 0.173% [at 18.6 µM].
As to `FC(F)(F)c1ccccc1-n1ccnc1`, the molecule was called inactive in [1], in assay [4], in assay [5], in assay [6], in assay [7] and in assay [8]. In addition, the Potency entry in assay [2], in assay [9] and in [10] was “inactive” in each case.
`CCCCCCN`: the call in assay [1], in assay [3], in [4], in [5], in [6] and in [7] was inactive. Moreover, the molecule was called inactive in assay [8]. Further, the Potency entry in assay [2] and in assay [9] was “inactive” each time.
Regarding `CCCCCCOC(=O)CC`, the molecule was classed as inactive in [1], in [4], in [5], in [6], in assay [7] and in [8]. Also, the Potency entry in assay [2], in assay [9] and in assay [10] was “inactive” in each case.
As for `CC1=CCC(C(C)C)=CC1`, the outcome in [1], in assay [3], in assay [5], in assay [6], in assay [7] and in assay [8] was inactive. Also, the Potency entry in assay [2] and in [9] was “inactive” each time.
For the molecule `CC(=O)Nc1ccc(S(=O)(=O)Nc2ccc([N+](=O)[O-])cc2)cc1`, the molecule was classed as inactive in assay [1], in assay [3], in [4], in assay [5], in [6] and in assay [7]. Besides, the call in assay [8] was inactive. Besides, the Potency entry in assay [2] was “inactive”.
As to `CCCCCCCCCC(C)=O`, the molecule was called inactive in [1], in assay [3], in assay [4], in [6], in assay [7] and in [8]. Moreover, the Potency entry in [2] and in assay [9] was “inactive” each time.
Turning to `ClCCCl`, the molecule was called inactive in assay [1], in assay [4], in [6], in assay [7] and in [8]. Moreover, the Potency entry in [2], in assay [9] and in assay [10] was “inactive” each time.
Consider `CCCC/C=C/C=C\C=O`, for which the molecule was called inactive in [1], in assay [3], in [4], in assay [5], in [6] and in assay [7]. Besides, the result in assay [8] was inactive. Moreover, the Potency entry in assay [2] and in assay [9] was “inactive” each time.
`Cc1cc(Cl)c(C)cc1Cl`: the outcome in assay [1], in [3], in [4], in assay [6], in assay [7] and in [8] was inactive. Further, the Potency entry in [2] and in assay [9] was “inactive” in each case.
Regarding `Nc1ccc2cc(S(=O)(=O)O)cc(O)c2c1`, the call in assay [1], in assay [4], in [5], in assay [6], in assay [7] and in [8] was inactive. For the same molecule, the Potency entry in [2], in assay [9] and in assay [10] was “inactive” in each case.
On to `CCCCOCCOC(=O)COc1nc(Cl)c(Cl)cc1Cl`, for which the result in [1], in assay [3], in assay [4], in assay [6], in assay [7] and in assay [8] was inactive. Also, the Potency entry in [2] and in assay [9] was “inactive” in each case.
Regarding `CC(S)C(=O)NCC(=O)O` (stereo not given), the outcome in assay [1], in [3], in assay [5], in assay [6], in assay [7] and in assay [8] was inactive. Further, the Potency entry in assay [2] and in assay [9] was “inactive” in each case.
On to `Nc1ccc([N+](=O)[O-])c(N)c1`, for which the molecule was classed as inactive in assay [1], in assay [3], in assay [4], in assay [5], in assay [6] and in assay [7]. Moreover, in assay [8], the outcome was inactive. The Potency entry in [2] is “inactive”. In addition, the Potency in [9] was 47.3 µM (active).
Turning to `O=C1c2ccccc2C(=O)C1c1ccccc1`, the outcome in assay [1], in [3] and in assay [4] was inactive. Also, the Potency result in assay [2] and in assay [9] was “inactive” in each case. Also, the fluorescence, relative to Rose Bengal in assay [5] was 0.709% [at 18.6 µM]. In addition, the fluorescence, % of fluorescein control in assay [6] was 0.0928% [at 18.6 µM]. In addition, in assay [7], the fluorescence, % of triamterene was -0.166% [at 18.6 µM]. Further, the fluorescence, % of fluorescent control in [8] was 0.0127% [at 18.6 µM].
As for `CC(C)CC(C)CC(C)CC(C)COC(=O)c1ccccc1C(=O)OCC(C)CC(C)CC(C)CC(C)C` (stereo not given), the molecule was called inactive in [1], in assay [3], in assay [4], in assay [6], in assay [7] and in assay [8]. Also, the Potency result in assay [2] and in assay [9] was “inactive” in each case.
For `CCOC(=O)/C=C/c1ccccc1`, the molecule was classed as inactive in assay [1], in assay [4], in assay [5], in assay [6], in [7] and in assay [8]. Besides, the Potency result in assay [2], in assay [9] and in assay [10] was “inactive” each time.
Turning to `CCCCN`, the molecule was called inactive in assay [1], in [3], in assay [4], in assay [5], in [6] and in assay [7]. In assay [8], the result was inactive. The Potency result in assay [2] and in [9] was “inactive” in each case.
With `C=C(C)C1CCC(C)(O)CC1` (stereo not given), the molecule was classed as inactive in [1], in assay [4], in assay [5], in [6], in [7] and in [8]. For the same molecule, the Potency entry in [2], in assay [9] and in [10] was “inactive” throughout.
On to `O=C(/N=N/C(=O)OCc1ccccc1)OCc1ccccc1`, for which the molecule was called inactive in assay [1], in assay [3], in assay [5], in [6], in [7] and in assay [8]. The Potency result in [2] and in assay [9] was “inactive” in each case.
As to `CC(N)C(=O)OC(C)(C)Cc1ccc(Cl)cc1` (stereo not given), the molecule was called inactive in assay [1], in assay [3], in assay [4], in assay [5], in assay [6] and in assay [7]. For the same molecule, the outcome in assay [8] was inactive. The Potency result in [2] and in assay [9] was “inactive” each time.
